Reference: PubChem BioAssay AID1626 (SRMLSC, 2009)
Among all 220,000 compounds or so, about 2,000 (0.91%) were called active. Roughly 2% stayed inconclusive and do not appear here. Only a sample is shown. Entries with a potency or affinity are not part of this list. A number with no mark means an inactive call. No stated cut-off is given here; in the data, inconclusive means inhibition above about 80% without an active follow-up result; inactive means below that; test concentration not stated here.

Test: M. tuberculosis H37Rv growth inhibitors, H37Rv strain (AID 1626);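 further: bacteria incubated seven days before Alamar blue readout; 0% = bacteria only wells and 100% = bacteria with antibiotic wells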
Conditions: stronger effect = higher value, concentration not given here

Compound | inhibition
COc1ccc(/C=C/c2nc(-c3ccccc3O)n(-c3ccccc3)n2)cc1 | -4.12%
Oc1ccc(/C=C/c2nc(-c3ccccc3O)n(-c3ccccc3)n2)cc1 | 21.6%
O=C(Nc1ccc(Nc2ccncc2)cc1)c1ccc(Nc2ccnc3ccc([N+](=O)[O-])cc23)cc1 | -3.41%
O=C(Nc1ccc(Nc2ccncc2)cc1)c1ccc([N+](=O)[O-])cc1 | -0.61%
COc1ccc(-c2nc(-c3ccccc3)nc(N3CCN(C)CC3)c2C#N)cc1 | 9.82%
COc1ccc(-c2nc(-c3cccc(C)c3)nc(N3CCN(C)CC3)c2C#N)cc1 | 6.59%
CN1CCN(c2nc(-c3ccccc3)nc(-c3ccccc3)c2C#N)CC1 | 20.2%
COc1ccc(-c2nc(-c3ccccn3)nc(N3CCN(C)CC3)c2C#N)cc1 | 1.76%
N#Cc1c(-c2ccccc2)nc(-c2ccccc2)nc1N1CCOCC1 | -9.91%
COc1cccc(-c2nc(N3CCN(C)CC3)c3ccccc3n2)c1O | 10.5%
O=C(COC(=O)c1ccco1)Nc1ccccc1 | -8.55%
CC(=O)c1sc(=S)n(-c2ccccc2)c1C | 7.39%
O=C(Cn1cnc2c(cnn2-c2ccc(F)cc2)c1=O)N1CCN(c2ccccc2F)CC1 | 3.88%
O=S(=O)(c1ccc(-c2csc(-c3cccnc3)n2)cc1)N1CCOCC1 | 3.97%
NC(=O)NC(=O)COC(=O)c1ccccc1OCc1ccc(F)cc1 | 4.1%
CN(C)S(=O)(=O)c1cc(NC(=O)CN2CCCc3ccccc32)ccc1Cl | -10.6%
O=C(CN1CCN(S(=O)(=O)c2ccc(Cl)cc2)CC1)Nc1ccc(F)cc1F | 6.43%
O=C(Cc1nnc(NC(=O)Nc2ccc(Cl)cc2)s1)NCc1ccccc1 | -0.51%
CCOc1ccc(NC(=O)Cc2ccccc2)cc1 | 5.27%
Cc1cccc(NC(=O)CCN2C(=O)C3C4C=CC(C4)C3C2=O)c1 (centres undefined) | 3.17%
O=C(CCN1C(=O)C2C3C=CC(C3)C2C1=O)Nc1ccc2c(c1)OCO2 (centres undefined) | -1.34%
CCOCC(=O)Nc1ccc(C)c(Cl)c1 | 76.9%
O=C(CSc1ncn[nH]1)Nc1ccc(OCc2ccccc2)cc1 | 47.3%
Cc1nc(SCC(=O)Nc2ccccn2)n[nH]1 | -3.41%

Compound | inhibition
CC(=O)OCC(=O)Nc1ccc(Br)c(C)c1 | 21.6%
CCOC(=O)C(=O)Nc1ccc(OCc2ccccc2)cc1 | 12.6%
O=C(CSc1ncccn1)Nc1ccc2c(c1)CCC2 | 76%
CCOC(=O)c1sc(=S)n(C)c1NC(=O)c1ccc(C(C)(C)C)cc1 | 79.7%
Oc1ccc(-c2nc3ccccc3s2)cc1 | 59.6%
CCCOc1ccc(C(CC(=O)O)NC(=O)c2ccc3c(c2)OCO3)cc1 (centres undefined) | 3.69%
COc1ccc(-c2ocnc2C(=O)N2CCN(C(c3ccccc3)c3ccccc3)CC2)cc1 | -4.16%
O=C(NNC(=O)C1CCCO1)c1ccccc1Cl (centres undefined) | -7.82%
CCN(CC)S(=O)(=O)c1ccc(-c2nnc(SCC(=O)N3c4ccccc4CC3C)n2CC)cc1 (centres undefined) | 5%
CCC(CC)c1nnc(NC(=O)CCCN2C(=O)c3ccccc3C2=O)s1 | -6.94%
O=C(CN1CCN(c2ccccc2)CC1)Nc1ccc(OCc2ccccc2)cc1 | -8.11%
O=C(CN1CCCC1)Nc1ccc(OCc2ccccc2)cc1 | -0.61%
COc1ccc(CNC(=O)C2Cc3ccccc3CN2C(=O)c2ccco2)cc1 (centres undefined) | -0.615%
COCCNC(=O)c1ccc(CS(=O)(=O)c2ccc(C)cc2)o1 | -5.24%
COC(=O)c1ccc2nc(NC(=O)CN3C(=O)CCC3=O)sc2c1 | -25.1%
Cc1ccc(C(=O)NCCSC(C)(C)C)cc1 | 2.64%
Cc1ccc(SCCNC(=O)c2ccc(C)c([N+](=O)[O-])c2)cc1 | -5.78%
Cc1ccc2c(c1)-c1[nH]c(=S)ncc1CS2 | 3.39%
COc1ccc(-c2cc(C(F)(F)F)nc(SCC(=O)NCc3cccs3)n2)cc1OC | 0.43%
Cc1cc(OCC(=O)N(Cc2ccco2)C2CCS(=O)(=O)C2)ccc1Cl (centres undefined) | -8.25%
O=C(COC(=O)/C=C/c1ccc(F)cc1)NCc1ccco1 | -4.03%
O=C(CCCn1cc([N+](=O)[O-])cn1)NC1CCCCCC1 | 5.99%
CS(=O)(=O)c1cccc(C(=O)NCc2ccc(F)cc2)c1 | 9.82%
Cc1ccc(-c2cc(C(F)F)n3ncc(C(=O)Nc4c(C)nn(Cc5c(Cl)cccc5Cl)c4C)c3n2)cc1 | 57.7%

Compound | inhibition
Cc1nn(Cc2c(Cl)cccc2Cl)c(C)c1NC(=O)c1cnn2c(C(F)F)cc(-c3ccccc3)nc12 | 49.7%
COc1ccccc1NC(=O)CSC1=NCCN1 | -6.91%
C=CCN1CN(S(=O)(=O)c2cccs2)c2nc3ccccc3nc21 | -3.39%
Clc1ccccc1OCCCCn1ccnc1 | 2.53%
Cc1cccc(C(C)(C)C)c1OCCn1ccnc1 | -11%
Cc1ccccc1OCCCCCn1ccnc1 | 5.71%
Cc1ccc(C)c(OCCCCCn2ccnc2)c1 | -10.5%
COc1ccccc1NC(=O)N1CCN(CCc2ccccc2)CC1 | -2.85%
CC(=O)OCC1OC(OC(C)=O)C(NC(=O)c2cccnc2)C(OC(C)=O)C1OC(C)=O (centres undefined) | -0.72%
CCCCN(C(=O)c1cc2ccccc2o1)c1c(N)n(CC(C)C)c(=O)[nH]c1=O | 9.87%
COc1ccc(-c2c(C)[nH]n3c(=O)c(Cc4ccccc4)c(C)nc23)cc1OC | 38.6%
O=c1c2c(nc3c(-c4ccccc4)c[nH]n13)CCCC2 | 14.2%
Cc1ccc(-c2[nH]n3c(=O)c4c(nc3c2C)CCCC4)cc1 | 5.52%
Nc1[nH]n2c(=O)c3c(nc2c1N=Nc1ccccc1)CCCC3 | 79.3%
O=c1c2c(nc3c(-c4ccccc4)c[nH]n13)CCC2 | 2.63%
Cc1[nH]n2c(=O)c3c(nc2c1-c1cccc2ccccc12)CCC3 | -8.68%
COc1ccc(-c2c(C)[nH]n3c(=O)c(Cc4ccccc4)c(C)nc23)cc1 | 70.9%
COc1cccc(N=Nc2c(N)[nH]n3c(=O)c4c(nc23)CCCC4)c1 | 19.3%
CC(=O)Nc1ccc2c(CSc3nnc(-c4cccnc4)n3-c3ccc(C)cc3C)cc(=O)oc2c1 | -5.62%
Cc1ccc(CNC(=O)CSc2nc(C)cc(C)c2C#N)cc1 | -9.02%
C/C(=N\NC(=O)C1(C)NC(C)(C)Cc2ccccc21)c1ccccc1 (centres undefined) | 1.17%
COc1ccc(C(=O)Nc2ccc(N3CCN(c4ccc(OC)cc4)CC3)c(C#N)c2)cc1 | -7.83%
COc1ccc(-n2c(=S)[nH]c3cc(C(=O)NCCCN4CCCC4=O)ccc3c2=O)cc1OC | -1.47%
CC(=O)COC(=O)CNC(=O)c1ccc(Br)cc1 | -5.11%

Compound | inhibition
Cc1cccc(N(Cc2cc3ccccc3[nH]c2=O)C(=O)c2ccco2)c1C | 4.31%
COc1ccc(NC(=O)CCOc2ccccc2)c(OC)c1 | -0.51%
COC(=O)c1cccc(NC(=O)CCCOc2cccc(C)c2)c1 | -9.57%
O=C(CCCCCNC(=S)Nc1ccccc1)C[N+](=O)[O-] | -1.95%
Cc1c(-c2ccccc2)[nH]n2c(=O)c3c(nc12)CCCC3 | 6.84%
Cc1[nH]n2c(=O)c3c(nc2c1-c1ccccc1)CCC3 | 3.85%
CN(C)c1cc(-c2cccc([N+](=O)[O-])c2)oc(=O)c1Cl | 1.64%
Cc1ccc(C(=O)N[C@@H](C)CN2C3=NC[C@H](Cc4ccccc4)N3C[C@H]2Cc2ccc(O)cc2)cc1Br | 21.4%
Cc1ccc(C(=O)NCCN2C3=NC[C@@H](Cc4ccccc4)N3C[C@H]2Cc2ccc(O)cc2)cc1Br | 40.7%
COc1ccc(C[C@@H]2CN3C(=NC[C@@H]3C)N2C[C@H](C)NC(=O)c2ccc(C)c(Br)c2)cc1 | 8.27%
Cc1ccc(C(=O)NCCN2C3=NC[C@H](Cc4ccc(O)cc4)N3C[C@H]2Cc2ccc(O)cc2)cc1Br | 13.6%
Cc1cc(=O)oc(C)c1C(=O)Nc1cccc(F)c1 | -6.13%
CNC(=S)Nc1cccc(C(C)=O)c1 | -3.56%
Cc1ccc(N=C2NC(=O)/C(=C/c3cccnc3)S2)c(C)c1 | 20.4%
COc1cc2nc(SCc3ccc(F)cc3)n(Cc3cccs3)c(=N)c2cc1OC | 8.63%
COCCCn1c(SCc2cccc(OC)c2)nc2cc(OC)c(OC)cc2c1=N | 6.91%
COc1ccc(-c2nc(Cn3c(SCc4ccc(F)cc4)nc4ccncc43)c(C)o2)cc1OC | 67.8%
COc1cc2nc(SCc3ccc(Cl)cc3Cl)n(Cc3cccs3)c(=N)c2cc1OC | 11.9%
COc1cc2nc(SCc3ccc(C(F)(F)F)cc3)n(Cc3cccs3)c(=N)c2cc1OC | -5.09%
COc1ccc(-c2nc(Cn3c(SCc4cccc(F)c4)nc4ccncc43)c(C)o2)cc1OC | 55.2%
COCCCn1c(SCc2ccc(OC)cc2)nc2cc(OC)c(OC)cc2c1=N | 1.79%
COCCCn1c(SCc2ccccc2)nc2cc(OC)c(OC)cc2c1=N | 0.99%
